Results from PubChem BioAssay AID624300 (Southern Research Specialized Biocontainment Screening …, 2012).
Screen size: about 2,400 compounds; about 360 (15%) were called active. Not all results are given here. Potency and affinity values are given separately. Values without a mark were called inactive.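 Rule for the calls: active = viability falls under 70% at one or more tested concentrations, taken as toxicity; inactive = viability stays over 70% at every dose.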

Experiment: HeLa cell cytotoxicity, dose response, cytotoxicity control for MgcRacGAP inhibitor project (AID 624300);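 note: 100% = median of untreated control wells on the same plate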
Details: CellTiter-Glo luminescence, 24 h; series mostly up to 100 µM; viability: at the top concentration

| SMILES | viability |
| --- | --- |
| CCCCn1c(C)cc2cc(O)ccc21 | 101% |
| COc1ccc(N2CCN(C(=O)c3ccccc3N(C)S(=O)(=O)c3ccccc3)CC2)cc1 | 97.8% |
| COc1cc(CNCc2cc(OC)c(OC)c(OC)c2)cc(OC)c1 | 96.5% |
| COc1cc2c(cc1NCc1ccc3c(c1)OCO3)oc1ccccc12 | 81% |
| CCc1cc(/C(Cc2cscn2)=N\O)c(O)cc1O | 95.1% |
| CCN(CC)c1ccc(NC(=O)COC(=O)CCc2cc(OC)c(OC)c(OC)c2)cc1 | 104% |
| O=C(CN1CCN(C/C=C/c2ccccc2)CC1)Nc1ccccc1C(=O)NC1CC1 | 95.7% |
| COc1ccccc1CNCC(=O)NCc1ccc(C)cc1 | 99.6% |
| CCn1c2ccccc2c2cc(NC(=O)CNC)ccc21 | 101% |
| COc1cc(CNCc2ccccc2C(F)(F)F)cc(OC)c1 | 96.3% |
| CCn1c2ccccc2c2cc(N)ccc21 | 91.2% |
| COc1ccc(/C=N\NC(=O)c2ccc(=O)[nH]n2)cc1O | 106% |
| O=C(c1cccc(F)c1)N1CCN(C2CCCCC2)CC1 | 103% |
| CN(C)CCCNc1ncnc2sc(-c3ccccc3)cc12 | 91.6% |
| Cc1cc(C)c(OCCCCN2CCC(C)CC2)c(Br)c1 | 89.6% |
| O=C(CN1CCN(c2ccc(O)cc2)CC1)NC(=O)NCc1ccco1 | 98.2% |
| COc1cc(/C=N\NC(=O)CNC(=O)C2COc3ccccc3O2)ccc1O (centres undefined) | 109% |
| Oc1ccc(C2=Nn3c(nnc3-c3ccco3)SC2)cc1O | 85.5% |
| CCN(CC)c1ccc(NC(=O)COC(=O)CCC(=O)c2cccs2)cc1 | 106% |
| O=C(Cc1coc2cc(O)ccc12)NNC(=O)c1cccs1 | 108% |
| CN(C)c1ccc(C(=O)NC2(N3CCC3=O)CCCC2)cc1 | 94% |
| Cc1ccn2c(NC3CCCC3)c(-c3ccncc3)nc2c1 | 84.7% |
| Cc1ccc(Nc2c(-c3ccco3)nc3ccccn23)cc1 | 96.7% |
| O=CNc1ccc2c(c1)Cc1cccc(NC=O)c1-2 | 84.9% |
| O=C(CNCc1ccco1)Nc1ccc(Oc2ccccc2)cc1 | 89.1% |

| SMILES | viability |
| --- | --- |
| Cc1ccccc1OCCn1c(=S)[nH]c2c(N)ncnc21 | 104% |
| CC1CC(C)CN(CC(=O)NC(c2ccccc2)c2ccccc2)C1 (centres undefined) | 88.4% |
| Cc1c(-c2ccccc2)sc(N)c1C(=O)N1CCOCC1 | 103% |
| CCN(CC)c1ccc(NC(=O)C2=CC=CN3CCS(=O)(=O)N=C23)cc1 | 109% |
| CCOc1cc(/C=C2\N=C3CCCCCN3C2=O)ccc1O | 101% |
| CCOC(=O)C1=C(O)/C(=C\c2ccc(O)c(OCC)c2)N=C1C | 99.8% |
| COc1ccccc1N1CCN(CC(=O)NCC2CCCO2)CC1 (centres undefined) | 102% |
| Cc1cc(C)nc(SCC(=O)c2ccc(O)c(O)c2)n1 | 88.8% |
| O=C(CSc1nnnn1-c1ccc(F)cc1)c1ccc(O)c(O)c1 | 105% |
| COc1cc(/C=N/NC(=O)c2ccc(N3CCCC3=O)cc2)ccc1O | 112% |
| COc1cccc2cc(C(=O)Oc3ccc(NC(C)=O)cc3)c(=O)oc12 | 109% |
| Cc1ccc(C)c(OCC(O)CN2CCC(C)CC2)c1C (centres undefined) | 93.9% |
| O=S(=O)(c1ccc2ccccc2c1)N1CCN(c2ccc(O)cc2)CC1 | 109% |
| Cc1ccc(S(=O)(=O)N2CCN(C(=O)CN3CCN(c4ccc(O)cc4)CC3)CC2)cc1 | 107% |
| COc1cc(C(=O)N/N=C/c2cn(Cc3ccccc3)c3ccccc23)ccc1O | 102% |
| O=C1CCCC(O)=C1C=Nc1ccc(O)cc1 | 98% |
| COc1cc(/C=N/N=C2\CC3CCC2(C)C3(C)C)ccc1O (centres undefined) | 96.9% |
| CCN(CC)c1ccc(/C=N/NC(=O)c2cc3ccccc3[nH]2)cc1 | 100% |
| O=C(C[n+]1ccccc1)N/N=C/c1ccc(O)cc1 | 98.7% |
| COc1ccc(C)cc1NC(=O)C(NCC(O)c1ccccc1)c1ccccc1 (centres undefined) | 90.1% |
| CCc1nc(Nc2ccc(N3CCN(C(C)=O)CC3)cc2)c2oc3ccccc3c2n1 | 102% |
| CC(=O)N1CCN(c2ccc(NCc3ccccc3)cc2)CC1 | 100% |
| COc1cc(/C=C/C(=O)OCC(=O)c2ccc(OC(F)F)cc2)ccc1O | 94.6% |
| CCN(CC)c1ccc(NC(=O)c2ccc(S(=O)(=O)N3CCOCC3)cc2)cc1 | 95.2% |
| CCN(CC)c1ccc(NC(=O)c2ccc3c(c2)OCO3)cc1 | 102% |

| SMILES | viability |
| --- | --- |
| C/C=C(\C)CN1CCN(c2ccc(C)cc2)CC1 | 95.2% |
| COc1cc(/C=C(\C#N)C(=O)Nc2ccc3c(c2)OCCO3)ccc1O | 110% |
| COc1cc(/C=C(\C#N)C(=O)c2c[nH]c3ccccc23)cc(OC)c1O | 98.6% |
| N#C/C(=C\c1ccc(N2CCOCC2)o1)c1nc2ccccc2[nH]1 | 94.4% |
| N#C/C(=C/c1ccc(N2CCOCC2)o1)c1nc2ccccc2[nH]1 | 98.4% |
| CN1C=CC=C/C1=C(\C#N)c1nc2ccccc2[nH]1 | 102% |
| COc1ccccc1N1CCN(/N=C/c2cc(OC)c(O)c(OC)c2)CC1 | 98.3% |
| COc1ccc(CN2CCN(Cc3ccccc3F)CC2)cc1OC | 94% |
| CN(c1ccccc1)S(=O)(=O)c1cccc(C(=O)NCCc2ccc(O)c(O)c2)c1 | 93.7% |
| COc1cccc(OC)c1C(=O)N1CCN(Cc2ccc3c(c2)OCO3)CC1 | 96.2% |
| COc1cc(/C=C/C(=O)OCC(=O)N(C)Cc2ccccc2)ccc1O | 90% |
| Cc1ccc(C2=NN=C(NC(=O)CSc3nncn3C)SC2)cc1 | 86.7% |
| COc1cc(/C=N/NC(=O)CC2C(=O)NN=C2C)ccc1O (centres undefined) | 98.4% |
| CCN(CC)c1ccc(NC(=O)CN2C(=O)NC3(CCc4ccccc43)C2=O)cc1 (centres undefined) | 108% |
| Nc1ccc(C(=O)c2ccc3c(c2)OCCO3)cc1N | 105% |
| COc1cc(-c2nc3ccccc3s2)ccc1O | 92.2% |
| Cc1ccc(S(=O)(=O)Nc2nsc(N)n2)cc1 | 99.2% |
| Oc1ccc(Cc2ccccc2Cl)c(O)c1 | 89% |
| CCOc1cc(/C=N/NC(=O)C(C)Sc2ccccn2)ccc1O (centres undefined) | 114% |
| COc1cc(/C=N\Nc2cc(=O)n(C)c(=O)n2C)ccc1O | 93% |
| COc1cc(/C=C/C(=O)OCC(=O)N(CC(C)C)c2c(N)n(Cc3ccccc3)c(=O)[nH]c2=O)ccc1O | 83.7% |
| COc1ccc(Nc2ccccc2)c(C)c1 | 93% |
| O=[N+]([O-])c1cc([N+](=O)[O-])c2nonc2c1Nc1ccccc1O | 91.2% |
| Cc1cc(C)c(C)c(S(=O)(=O)N2CCN(c3ccc(O)cc3)CC2)c1C | 111% |
